Out of some 16,000 compounds screened, about 5,700 (36%) were called active. Roughly 24% stayed inconclusive and do not appear here. This is one part of the list. Unmarked numbers belong to inactive results. The call rests on the fitted dose curve; in most records, active means well fitted curve in the direction sought with a large enough effect; inconclusive means small, poorly fitted or top-dose-only effect, or effect the other way; inactive means no such curve, though single readings can be large or run the other way.
On the % scale 0 is the no-effect control and ±100 the full control effect.

Sequence of Cytochrome P450 1A2 (Homo sapiens) (P05177 whole entry, looked up): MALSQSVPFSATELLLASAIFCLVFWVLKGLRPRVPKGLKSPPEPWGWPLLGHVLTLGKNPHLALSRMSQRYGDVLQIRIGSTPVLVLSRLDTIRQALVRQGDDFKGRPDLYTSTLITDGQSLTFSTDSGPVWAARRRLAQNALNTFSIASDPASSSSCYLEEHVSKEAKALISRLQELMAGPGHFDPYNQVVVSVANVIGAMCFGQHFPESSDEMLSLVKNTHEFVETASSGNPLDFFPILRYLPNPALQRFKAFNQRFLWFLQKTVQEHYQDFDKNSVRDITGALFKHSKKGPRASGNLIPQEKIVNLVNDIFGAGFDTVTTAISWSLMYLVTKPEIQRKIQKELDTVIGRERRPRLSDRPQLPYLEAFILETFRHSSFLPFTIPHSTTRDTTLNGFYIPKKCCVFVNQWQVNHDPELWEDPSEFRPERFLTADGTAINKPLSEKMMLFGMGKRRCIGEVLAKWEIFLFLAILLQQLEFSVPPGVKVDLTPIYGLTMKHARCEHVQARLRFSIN

The test has as its target Cytochrome P450 1A2 (Homo sapiens) (UniProt P05177). Nature of the test: Cytochrome panel assay with activity outcomes. The settings on record: recombinant CYP, pro-luciferin dealkylation, luminescence, p450-cyp1a2; series mostly up to 57.1 µM; activity, negative = inhibition: at the top concentration.
In general, AC50 refers to the concentration giving half of the maximal activity seen. For the molecule `Cc1noc(C)c1-c1cc(NCc2ccccc2)ncn1`, the AC50 is 5.01 µM (active).

Consider `Cc1cc(NC(=O)c2c([N+](=O)[O-])cnn2C)no1`, for which the “activity, negative = inhibition” value was -10.2%.

Consider `NC(=NCCC[C@H](N)C(=O)O)NO`, for which the “activity, negative = inhibition” value is -1.24%.

As for `Cc1ccc(OCC(=O)NC2=NCCS2)cc1`, the AC50 is 8.91 µM (active).

For the molecule `Cc1cccc(OCCn2c(-c3ccco3)nc3ccccc32)c1`, the AC50 was 1.58 µM (active).

For the molecule `Cc1ccc(C(C)C)n1C(=O)OC(C)(C)C`, the activity, negative = inhibition was 6.74% [at 11.4 µM].

For `COc1ccc(S(=O)(=O)N2CCC[C@H]2C(=O)NC2=NCCS2)cc1`, the “activity, negative = inhibition” value is -24.4%.

For the molecule `CCCc1c(O)c2ccccc2n(-c2ccccc2)c1=O`, the AC50 is 14.1 µM (active).

As to `c1ccc(-c2nc(NCCCn3ccnc3)c3oc4ccccc4c3n2)cc1`, the AC50 is 0.0398 µM (active).

For the molecule `CCOc1cc(-c2noc(N)c2C#N)cc(OCC)c1OCC`, the AC50 was 0.141 µM (active).

As for `O=C(/C=C/c1ccco1)NC(=S)Nc1ccc(N2CCOCC2)c(Cl)c1`, the “activity, negative = inhibition” value was -5.19%.

For `CCOC(=O)c1cc(NC(=O)c2ccc(C)cc2)c(=O)oc1-c1ccccc1`, the “activity, negative = inhibition” value was -24.4%.

Consider `CCCN(CCC)CCc1cccc2c1CC(=O)N2`, for which the “activity, negative = inhibition” value was -4.15%.

For `Clc1ccc(CSc2nccn2Cc2ccccc2)cc1`, the AC50 is 25.1 µM (active).

For `COC(=O)c1[nH]c2ccc(Br)cc2c1NC(=O)CN1CCCc2ccccc21`, the AC50 is 5.01 µM (active).

As to `CC(C)(C)N1C(=O)[C@H]2[C@H]3[C@H](O)[C@H](O)C/C(=N/OC[C@@H](O)COCc4ccco4)[C@@H]3CC[C@@H]2C1=O`, the activity, negative = inhibition was 4.56% [at 11.4 µM].

Consider `O=C(c1cnccn1)N1CCC2(CCCN(c3cccc(-c4ccccc4)c3)C2)CC1`, for which the AC50 is 20 µM (active).

For `Cn1c(=O)[nH]c(=O)c2c1nc(NCCCO)n2CCCc1ccccc1`, the “activity, negative = inhibition” value is -26.4%.

With `CC(C)C12CN3CC(C(C)C)(CN(C1)C3c1ccco1)C2=O` (stereo not drawn), the “activity, negative = inhibition” value was 11%.

For `O=C(NCc1cccnc1)/C(=C/c1ccc(-c2cccc(Cl)c2)o1)S(=O)(=O)c1ccccc1`, the AC50 was 25.1 µM (active).

Take `O=S(=O)(NCc1cc(-c2ccccc2)no1)c1ccc(Cl)cc1`: the AC50 is 7.08 µM (active).

`COCCn1c(=O)c(-c2cc(F)cc(F)c2)nc2cnc(Oc3cccc(Cl)c3)nc21`: the AC50 was 5.01 µM (active).

Regarding `COc1ccc(-c2nc3cnc(Oc4cccc(Cl)c4)nc3n(C[C@H]3CCCO3)c2=O)cc1`, the AC50 was 5.01 µM (active).

On to `c1ccc(CN2c3ccccc3-c3nc4ccccc4n3C2c2ccccn2)cc1` (stereo not drawn), for which the AC50 was 4.47 µM (active).

For the molecule `Cc1ccc(-n2cnc(=O)c3cccnc32)cc1`, the “activity, negative = inhibition” value was -11.7%.

`CN(C)c1ncnc2ccc(-c3ccoc3)cc12`: the AC50 was 0.794 µM (active).

Take `CN(C)Cc1ccccc1-c1nccc(N(C)C)n1`: the AC50 is 12.6 µM (active).

In the case of `O=C(OCc1cccc(F)c1)c1ccc2c(c1)-c1ccccc1C2=O`, the half-maximal activity concentration (AC50) is 3.55 µM (active).

For the molecule `O=c1c2c(n3cnnc3n1-c1ccccc1)-c1ccccc1CC21CCCCC1`, the “activity, negative = inhibition” value is -10.4%.

Consider `Cc1c(Cl)cccc1NC(=O)C[C@H]1Sc2ccccc2NC1=O`, for which the activity, negative = inhibition was -23.2% [at 2.29 µM].

Turning to `Cn1cc(C2=C(c3ccc(Cl)cc3Cl)C(=O)NC2=O)c2ccccc21`, the AC50 was 3.16 µM (active).

As for `O=C(COc1ccc(/C=N/NC(=O)c2ccccc2)cc1)Nc1ccc([N+](=O)[O-])cc1`, the “activity, negative = inhibition” value was -1.47%.

Regarding `Cc1ccc(NC(=O)Cn2nc([N+](=O)[O-])c(Br)c2C)cc1C`, the concentration at half-maximal activity (AC50) was 12.6 µM (active).

For the molecule `CCC(=O)Nc1ccccc1C(=O)OCC(=O)c1cccc2ccccc12`, the AC50 was 2.51 µM (active).

Consider `COc1ccc(COC(=O)N/N=C2/C[C@@H](O)[C@@H](O)[C@@H]3[C@@H]4C(=O)N(C(C)(C)C)C(=O)[C@H]4CC[C@@H]23)cc1`, for which the activity, negative = inhibition is -55.1% [at 11.4 µM].

As to `CN(C)CCNC(=O)C1CCCNC1=O` (stereo not drawn), the “activity, negative = inhibition” value is 0.683%.

On to `Cc1ccc(S(=O)(=O)c2nc(S(=O)(=O)c3ccc(C)cc3)c(NCc3ccco3)s2)cc1`, for which the “activity, negative = inhibition” value is -0.958%.

For the molecule `COc1cccc(Nc2ncc3nc(C)c(=O)n(Cc4cccs4)c3n2)c1`, the concentration at half-maximal activity (AC50) is 2.51 µM (active).

Regarding `CCCNC1CCS(=O)(=O)C1` (stereo not drawn), the “activity, negative = inhibition” value is -7.33%.

Regarding `CN(C)c1ccc(-c2nc(N3CCNCC3)c3ccccc3n2)cc1`, the AC50 was 10 µM (active).

As for `Cc1nnc(NC(=O)CSc2ncnc3c2cnn3-c2ccccc2C)s1`, the “activity, negative = inhibition” value is 1.29%.

In the case of `COc1ccccc1NC(=O)CN1CCN(C2c3ccccc3-c3ccccc32)CC1`, the AC50 was 15.8 µM (active).

As for `O=C(O)c1cccnc1C(=O)O`, the “activity, negative = inhibition” value was -5.13%.

`O=C(NCc1ccccn1)c1cc(-c2ccccc2Cl)on1`: the AC50 is 3.55 µM (active).

Regarding `CN1c2ccccc2Oc2c(c(=O)n(C)c(=O)n2C)C1c1cccc([N+](=O)[O-])c1` (stereo not drawn), the “activity, negative = inhibition” value is -15.5%.

As for `Cc1cc(/C=C2\SC(=S)NC2=O)c(C)n1C`, the AC50 was 5.01 µM (active).

On to `NC(=S)NCCC[C@@H](N)C(=O)O`, for which the “activity, negative = inhibition” value is -14.7%.

As to `COc1ccccc1Nc1nc(-c2sc(NC(=O)c3ccc([N+](=O)[O-])cc3)nc2C)cs1`, the “activity, negative = inhibition” value is -20.4%.

Regarding `O=C(c1ccccc1)c1nc2ccccc2n(CCCn2c(=O)c(C(=O)c3ccccc3)nc3ccccc32)c1=O`, the “activity, negative = inhibition” value was -29.7%.

Consider `COC(=O)[C@@]1(Cc2ccc(F)cc2)[C@H]2c3cc(C(=O)N4CCCC4)n(CCCNc4ncc(C(F)(F)F)cc4Cl)c3C[C@H]2CN1C(=O)c1ccccc1`, for which the “activity, negative = inhibition” value is -11.6%.

In the case of `Cc1ccc([C@@H](O)c2cnc(C)n2Cc2ccccc2)cc1`, the activity, negative = inhibition was -10.8% [at 11.4 µM].

In the case of `CS(=O)(=O)c1cnc2c(-c3ccc(F)cc3)cnn2c1N`, the AC50 was 3.55 µM (active).

Take `Cc1ccc(Nc2nnc(-c3ccc4c(c3)OCO4)o2)c(C)c1`: the AC50 is 2.51 µM (active).

Take `COc1cc2ccccc2cc1C(=O)Nc1ccc(S(=O)(=O)Nc2cc(C)on2)cc1`: the AC50 is 25.1 µM (active).

For the molecule `COc1cc(/C=N/Nc2snc(SC)c2C#N)cc(OC)c1OC`, the AC50 was 4.47 µM (active).

With `c1ccc2c(NC3CC3)nc(-c3ccoc3)nc2c1`, the AC50 is 0.316 µM (active).

For the molecule `FC(F)(F)c1ccccc1-n1ccnc1`, the AC50 is 0.251 µM (active).

Consider `N#CCCn1c(=O)c(-c2cccs2)nc2cnc(Oc3cccc(Cl)c3)nc21`, for which the AC50 is 3.16 µM (active).

Regarding `Cn1ncc([N+](=O)[O-])c1C(=O)Nc1ccc2c(c1)OCCO2`, the AC50 was 1.26 µM (active).

Take `Cc1cnc(CNc2nc(-c3ccoc3)nc3ccccc23)cn1`: the AC50 is 2 µM (active).

Take `CS(=O)(=O)Nc1cccc(-c2nc(NCc3cccs3)c3ccccc3n2)c1`: the concentration at half-maximal activity (AC50) was 1 µM (active).

On to `N[C@@H](C(=O)O)c1ccc(O)c(C(=O)O)c1`, for which the “activity, negative = inhibition” value was -18.9%.

Consider `O=C(O)CCC(=O)c1ccc(Cl)cc1`, for which the activity, negative = inhibition was -17.8% [at 11.4 µM].

`CCCCN1C(=O)C(NC(=O)C2CC2)(C(F)(F)F)C2=C1CC(C)(C)CC2=O` (stereo not drawn): the “activity, negative = inhibition” value was 14.5%.

With `O=C(CSc1nc2ccccc2c(=O)n1CCCC(=O)N1CCCC1)NCc1ccco1`, the “activity, negative = inhibition” value is -10.2%.

`Cc1ccccc1CS(=O)(=O)Cc1ccc(C(=O)NCc2cccnc2)o1`: the AC50 was 10 µM (active).

For the molecule `CC(C)(C)c1nc(SCC(=O)Nc2ccc(N3CCOCC3)cc2)c2ccccc2n1`, the “activity, negative = inhibition” value is -25.2%.

With `Cc1ccc(/C=N\NC(=O)c2cc(OCC(F)(F)F)ccc2OCC(F)(F)F)cc1`, the “activity, negative = inhibition” value is -18.2%.

For `O=C(Nc1ccc(N2CCCCC2)cc1)c1cncc(Br)c1`, the AC50 was 4.47 µM (active).

Turning to `CC(=O)c1c(C(C)=O)c(C)n(NC(=O)c2ccccc2Cl)c1C`, the “activity, negative = inhibition” value is -23.6%.

In the case of `COc1cc(N=c2ssnc2Cl)cc(OC)c1OC`, the AC50 is 3.16 µM (active).

Take `COc1ccc(CNc2ncncc2-c2ccccc2CN(C)C)c(OC)c1`: the AC50 is 15.8 µM (active).

With `COc1ccc(/C(O)=C(\C#N)c2nc3ccccc3n2C)cc1OC`, the AC50 is 5.01 µM (active).

Take `COCCN1C(=O)c2ccccc2C(C(=O)Nc2ccc3c(c2)OCCO3)C1c1ccc(F)cc1` (stereo not drawn): the “activity, negative = inhibition” value is -3.22%.

Regarding `CNc1ccnc(-c2ccccc2C)n1`, the AC50 was 5.01 µM (active).

On to `O=C(c1cccc(F)c1)N1CCC[C@@]2(CCN(C(c3ccccc3)c3ccccc3)C2)C1`, for which the “activity, negative = inhibition” value was -0.977%.

Regarding `COCC(=O)N1CCC2(CCCN(C(=O)Nc3cccc(C#N)c3)C2)CC1`, the “activity, negative = inhibition” value was 0.755%.

On to `O=c1[nH]c(SCc2c(Cl)c(Cl)c(Cl)c(Cl)c2Cl)nc(=S)[nH]1`, for which the AC50 is 1 µM (active).

For `CCN1C(=O)[C@H]2[C@H]3[C@H](O)[C@H](O)C/C(=N/O[C@@H]4O[C@@H](COC(C)=O)[C@@H](OC(C)=O)[C@@H](OC(C)=O)[C@H]4OC(C)=O)[C@H]3CC[C@@H]2C1=O`, the activity, negative = inhibition was -5.44% [at 11.4 µM].

For `CC(C)OC(=O)CN1CCN(C2c3ccccc3-c3ccccc32)CC1`, the AC50 was 12.6 µM (active).

As to `CC1(C)[C@@H]2CC[C@]1(C)[C@@H](OC(=O)CSC#N)C2`, the activity, negative = inhibition is -18.3% [at 2.29 µM].

With `Cn1c(=O)n(-c2ccc(Cl)cc2)c(=O)c2c3c(sc21)COC(C)(C)C3`, the AC50 was 14.1 µM (active).

Turning to `CCS(=O)(=O)N1CCCC(C(=O)NCCCOC(C)C)C1` (stereo not drawn), the “activity, negative = inhibition” value was -11.6%.

For the molecule `O=c1c(Cc2ccccc2)c(O)nc2n1CCS2`, the “activity, negative = inhibition” value is -10.2%.

As to `CC(CC(=O)O)(CC(=O)O)C(=O)O`, the activity, negative = inhibition is -5.85% [at 11.4 µM].

Regarding `FC(F)(F)c1cccc(-c2nc3nc(Cl)c(Cl)nc3[nH]2)c1`, the AC50 was 0.398 µM (active).

Turning to `O=c1cnc2cnc(Oc3cccc(Cl)c3)nc2n1C[C@H]1CCCO1`, the AC50 was 5.01 µM (active).

As for `Cc1cccc(C(=O)NNC(=O)C2CCCO2)c1` (stereo not drawn), the “activity, negative = inhibition” value was -3.1%.

`Cc1ccccc1CNc1ncnc2c1ncn2[C@@H]1O[C@@H](CO)[C@H](O)[C@@H]1O`: the “activity, negative = inhibition” value was -18.9%.

`Cc1cccc(CNc2ncncc2-c2cccnc2)c1`: the AC50 is 0.794 µM (active).

As to `Cc1ccccc1-c1ccc2ncnc(N3CCNCC3)c2c1`, the AC50 was 3.16 µM (active).

For `Fc1ccc(-c2cnc(-c3cccs3)o2)cc1`, the AC50 was 2.82 µM (active).

Turning to `C=CCSc1ncccc1C(=O)NCc1ccc(C)cc1`, the AC50 was 0.794 µM (active).

Turning to `Cc1ccc(CNC(=O)C2CC(c3ccccc3[N+](=O)[O-])=NO2)o1` (stereo not drawn), the AC50 is 6.31 µM (active).

Consider `O=C(CSc1ccccc1)Nc1ccc(N2CCN(c3ccccc3)CC2)c(F)c1`, for which the “activity, negative = inhibition” value is 11.6%.

For the molecule `CC1(CC(=O)O)O[C@H]2CCCCC[C@H]2O1` (stereo partly drawn) (tested in a mixture with another compound), the activity, negative = inhibition is -0.0273% [at 11.4 µM].

In the case of `C[N+](C)(C)CCCCCNCC12CC3CC(CC(C3)C1)C2`, the “activity, negative = inhibition” value was 0.614%.

As for `CC(CC(=O)O)(CC(=O)O)c1ccccc1`, the activity, negative = inhibition was -0.666% [at 11.4 µM].
